# Values joined by “and” are separate entries in the source; they are usually repeats but may differ in a detail not shown here. Identical values can stand only once. Inconclusive results are not listed. A call without a number means that no potency is given here. The source holds several records for some structures; these can differ, active in one and inactive in another. Active and inactive are the calls of the source. Unless noted, the call rests on the fitted dose curve; in most records, active means well fitted curve in the direction sought with a large enough effect in the repeat runs; inconclusive means weak or mixed curves; inactive means no such curve, though single readings can be large; an effect the other way counts as inactive or inconclusive.
# Legend:
# [1] = qHTS assay to identify small molecule antagonists of the glucocorticoid receptor (GR) signaling pathway - cell viability counter screen (AID 720693); further: nearly all actives have a fitted effect of over 55% in size; further: potency means the concentration at half of the fitted maximal effect
# [2] = qHTS assay for identifying genotoxic compounds that show differential cytotoxicity against isogenic chicken DT40 cell lines with known DNA damage response pathways - wild type cell line (AID 743012); further: nearly all actives have a fitted effect of over 60% in size; further: potency means the concentration at half of the fitted maximal effect
# Procedure, shortened: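 Endpoint: CellTiter-Glo luminescence, 30 min RT. Cells: wild type DT40, 300/well. Exposure: compounds in DMSO, 40 h, 37 C/5% CO2, after ~0.5 h pre-incubation.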
# [3] = qHTS assay for identifying genotoxic compounds that show differential cytotoxicity against isogenic chicken DT40 cell lines with known DNA damage response pathways - Rev3 mutant cell line (AID 743014); further: nearly all actives have a fitted effect of over 55% in size; further: potency means the concentration at half of the fitted maximal effect
# [4] = qHTS assay for identifying genotoxic compounds that show differential cytotoxicity against isogenic chicken DT40 cell lines with known DNA damage response pathways - Rad54/Ku70 mutant cell line (AID 743015); further: nearly all actives have a fitted effect of over 60% in size; further: potency means the concentration at half of the fitted maximal effect
# [5] = qHTS assay to identify small molecule antagonists of the androgen receptor (AR) signaling pathway - cell viability counter screen (AID 743033; further: nearly all actives have a fitted effect of over 45% in size; further: potency means the concentration at half of the fitted maximal effect)
# [6] = target: Androgen receptor (Homo sapiens) (UniProt P10275); assay: qHTS assay to identify small molecule antagonists of the androgen receptor (AR) signaling pathway (AID 743035; active means well fitted inhibition curve with a large enough effect in the signal ratio in the repeat runs, not every such curve was filed as active; the % refers to the signal ratio; further: potency means the concentration at half of the fitted maximal effect)
# Chain of Androgen receptor (Homo sapiens) (P10275 whole entry, looked up): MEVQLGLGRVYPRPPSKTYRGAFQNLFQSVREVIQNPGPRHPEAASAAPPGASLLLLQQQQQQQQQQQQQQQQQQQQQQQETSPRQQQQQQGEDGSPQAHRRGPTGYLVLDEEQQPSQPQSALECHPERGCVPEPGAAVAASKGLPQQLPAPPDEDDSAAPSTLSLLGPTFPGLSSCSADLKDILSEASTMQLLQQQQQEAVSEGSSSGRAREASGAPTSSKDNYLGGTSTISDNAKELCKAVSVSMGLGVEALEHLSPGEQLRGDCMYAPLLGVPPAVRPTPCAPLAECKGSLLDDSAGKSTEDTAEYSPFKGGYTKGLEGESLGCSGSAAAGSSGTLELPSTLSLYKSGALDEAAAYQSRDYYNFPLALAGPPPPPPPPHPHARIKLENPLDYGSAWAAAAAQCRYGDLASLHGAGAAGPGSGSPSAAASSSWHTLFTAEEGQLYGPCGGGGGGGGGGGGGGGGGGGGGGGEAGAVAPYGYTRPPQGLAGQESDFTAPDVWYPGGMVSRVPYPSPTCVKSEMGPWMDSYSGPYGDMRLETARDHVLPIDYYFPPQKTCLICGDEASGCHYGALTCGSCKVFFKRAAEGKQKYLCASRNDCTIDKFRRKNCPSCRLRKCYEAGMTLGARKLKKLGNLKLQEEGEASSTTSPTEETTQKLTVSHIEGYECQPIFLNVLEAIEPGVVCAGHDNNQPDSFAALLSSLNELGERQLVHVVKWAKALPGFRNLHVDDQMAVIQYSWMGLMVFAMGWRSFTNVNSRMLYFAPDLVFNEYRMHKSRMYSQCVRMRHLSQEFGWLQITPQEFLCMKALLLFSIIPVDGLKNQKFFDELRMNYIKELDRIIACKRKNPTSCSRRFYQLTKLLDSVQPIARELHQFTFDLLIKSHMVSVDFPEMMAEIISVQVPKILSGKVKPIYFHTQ
# Procedure, shortened: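 R1881 agonist challenge of a HEK293 UAS-beta-lactamase AR reporter line in the presence of compound (16 h, 37C); signal taken as FRET fluorescence after 2 h with LiveBLAzer B/G substrate at room temperature.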
# [7] = target: Androgen receptor (Homo sapiens) (UniProt P10275); assay: qHTS assay to identify small molecule agonists of the androgen receptor (AR) signaling pathway (AID 743036; active means well fitted activation curve with a large enough effect in the signal ratio in the repeat runs, with a control signal flat, not every such curve was filed as active; the % refers to the signal ratio; further: potency means the concentration at half of the fitted maximal effect)
# Procedure, shortened: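 Activation was read as beta-lactamase FRET signal from LiveBLAzer B/G substrate, added for 2 h at room temperature. Before that, GeneBLAzer AR-UAS-bla GripTite (HEK293) cells had 16 h compound exposure at 37C.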
# [8] = target: Androgen receptor (Homo sapiens) (UniProt P10275); assay: qHTS assay to identify small molecule agonists of the androgen receptor (AR) signaling pathway using the MDA cell line (AID 743040; further: nearly all actives have a fitted effect of over 20% in size)
# Procedure, shortened: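 Testing was done with the MDA-kb2 AR-luc line, a human breast carcinoma stably transfected with MMTV-luciferase containing AR and GR response elements. Cells were exposed 16 h at 37C before ONE-Glo luminescence detection.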
# [9] = qHTS assay to identify small molecule antagonists of the androgen receptor (AR) signaling pathway using the MDA cell line - cell viability counter screen (AID 743041; further: nearly all actives have a fitted effect of over 45% in size; further: potency means the concentration at half of the fitted maximal effect)
# Procedure, shortened: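 Compound exposure lasted 16 h at 37C in MDA-kb2 AR-luc cells stimulated with R1881. Protease-based CellTiter-Fluor reagent was applied for the final 30 min and fluorescence measured.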
# [10] = target: Androgen receptor (Homo sapiens) (UniProt P10275); assay: qHTS assay to identify small molecule antagonists of the androgen receptor (AR) signaling pathway using the MDA cell line (AID 743042; further: nearly all actives have a fitted effect of over 55% in size; further: potency means the concentration at half of the fitted maximal effect)
# Procedure, shortened: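 MDA-kb2 breast carcinoma cells carrying MMTV-luciferase (AR/GR responsive) were co-treated with compounds and the agonist R1881 for 16 h at 37C. Inhibition read as ONE-Glo luminescence; CellTiter-Fluor fluorescence measured in parallel for cytotoxicity.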
Compound,Potency [1],Potency [2],Potency [3],Potency [4],Potency [5],Potency [6],Potency [7],outcome [8],Potency [9],Potency [10]
O=C(/C=C/c1ccccc1)OC/C=C/c1ccccc1,inactive,17.2 µM (active),15.4 µM (active),13.7 µM (active),inactive,inactive,inactive,inactive,inactive,inactive
C=CC(C)(CCC=C(C)C)OC=O (configuration not stated),inactive,inactive,24.3 µM (active),54.5 µM (active),inactive,,,,inactive,
Cc1ccc(C)cc1,inactive,inactive,inactive,inactive,inactive,inactive,inactive,inactive,inactive,inactive
C=C(C)c1cccc(C(=C)C)c1,inactive,inactive,inactive,inactive,inactive,,,,inactive,
OCCN1CCN(CCCN2c3ccccc3Sc3ccc(C(F)(F)F)cc32)CC1,inactive,3.76 µM (active),1.68 µM (active),4.22 µM (active),,,,,,
CC1(C)[C@@H](O)CC[C@]2(C)[C@H]3C(=O)C=C4[C@@H]5C[C@@](C)(C(=O)O)CC[C@]5(C)CC[C@@]4(C)[C@]3(C)CC[C@@H]12,inactive,inactive,5.96 µM (active) and inactive,2.37 µM (active) and inactive,inactive,inactive,inactive,inactive,inactive,inactive
O=C(/C=C/c1ccc(O)c(O)c1)O[C@@H](C(=O)O)[C@@H](OC(=O)/C=C/c1ccc(O)c(O)c1)C(=O)O,inactive,inactive,inactive,inactive,inactive,,,,,
CC(CO)Oc1ccccc1 (configuration not stated),inactive,inactive,inactive,inactive,inactive,inactive,inactive,inactive,inactive,inactive
NC(=S)NC(N)=S,inactive,61.1 µM (active),61.1 µM (active),68.6 µM (active),inactive,inactive,inactive,inactive,inactive,inactive
O=C(O)Cc1ccccc1Nc1c(Cl)cccc1Cl,inactive,inactive,inactive and 61.1 µM (active),inactive and 68.6 µM (active),inactive,inactive,inactive,inactive,inactive,inactive
Clc1sc(Cl)c(Cl)c1Cl,inactive,inactive,inactive,inactive,inactive,inactive,inactive,inactive,inactive,inactive
c1ccsc1,inactive,inactive,inactive,inactive,inactive,inactive,5.9 µM (active),,inactive,inactive
FC(F)(F)c1cccc(Cl)c1,inactive,inactive,inactive,inactive,inactive,inactive,,inactive,inactive,
CN(C)c1ccc(C(=C2C=CC(=[N+](C)C)C=C2)c2ccc(N(C)C)cc2)cc1,6.01 µM (active) and 3.45 µM (active) and 9.77 µM (active),335 nM (active) and 542 nM (active) and 193 nM (active),473 nM (active) and 483 nM (active) and 243 nM (active),422 nM (active) and 483 nM (active) and 193 nM (active),1.69 µM (active) and 1.37 µM (active) and 347 nM (active),347 nM (active),,inactive,3.35 µM (active) and 7.66 µM (active) and 4.33 µM (active),2.37 µM (active) and 859 nM (active) and 864 nM (active)
Oc1c(I)cc(Cl)c2cccnc12,inactive,18.8 µM (active) and 15.3 µM (active),11.9 µM (active) and 15.3 µM (active),16.8 µM (active) and 19.3 µM (active),inactive and 17.3 µM (active),inactive,inactive,inactive,inactive,inactive
C[C@@H](O)[C@H](N)C(=O)O,inactive,inactive,inactive,inactive,inactive,,,,inactive,
COc1cc2nc(N3CCN(C(=O)c4ccco4)CC3)nc(N)c2cc1OC,inactive,10.6 µM (active),13.3 µM (active),13.3 µM (active),,,,,,
CCCCC(CC)CN1CN(CC(CC)CCCC)CC(C)(N)C1 (configuration not stated),inactive,10.1 µM (active),12.7 µM (active),8.04 µM (active),inactive,inactive,inactive,inactive,inactive,inactive
O=C(O)c1cc(O)c2ccccc2c1O,inactive,6.11 µM (active),5.45 µM (active),6.11 µM (active),inactive,,,,,
Nc1cc(Cl)c(O)c(Cl)c1,inactive,10.9 µM (active),15.4 µM (active),24.3 µM (active),inactive,,,inactive,inactive,inactive
CCCCCCCCCCOC(=O)c1ccccc1C(=O)OCCCCCCCC,inactive,inactive,inactive,inactive,inactive,,inactive,inactive,inactive,inactive
Nc1ccc(C(=O)O)c(O)c1,inactive,inactive,inactive,inactive,inactive,inactive,inactive,inactive,inactive,inactive

Compound,Potency [1],Potency [2],Potency [3],Potency [4],Potency [5],Potency [6],Potency [7],outcome [8],Potency [9],Potency [10]
CC(=O)c1ccc(C(C)=O)cc1,inactive,inactive,inactive,inactive,inactive,inactive,inactive,inactive,inactive,inactive
Cc1cc(-c2ccc(N=Nc3cc(S(=O)(=O)O)c4ccccc4c3N)c(C)c2)ccc1N=Nc1cc(S(=O)(=O)O)c2ccccc2c1N,inactive,0.548 µM (active),0.388 µM (active),0.346 µM (active),,,,,,
CCOC(=O)Cn1cccc1-c1nc(-c2ccc(OC)cc2)c(-c2ccc(OC)cc2)s1,inactive,inactive,inactive,inactive,inactive,inactive,,inactive,inactive,inactive
CCCC(=O)OC(C)(C)Cc1ccccc1,inactive,inactive,inactive,inactive,inactive,,,,inactive,
O=C1OC2(c3ccc(O)cc3Oc3cc(O)ccc32)c2ccc(N=C=S)cc21,inactive,inactive,inactive,inactive,inactive,,,,,
NC(=O)c1cccc([N+](=O)[O-])c1,inactive,inactive,inactive,inactive,inactive,inactive,,inactive,inactive,inactive
COc1cccc2c1C(=O)c1c(O)c3c(c(O)c1C2=O)C[C@@](O)(C(C)=O)C[C@@H]3O[C@H]1C[C@H](N)[C@H](O)[C@H](C)O1,7.56 µM (active) and 2.2 µM (active),23.7 nM (active) and 21.8 nM (active),37.6 nM (active) and 12.3 nM (active),10.6 nM (active) and 2.4 nM (active),22 µM (active),,,,54.8 µM (active),
CC(C)OC(=O)C(O)(CC(=O)O)CC(=O)O,inactive,inactive,inactive,inactive,inactive,inactive,inactive,inactive,inactive,inactive
Cc1ccc(O)c(N)c1,inactive,54.5 µM (active),54.5 µM (active),61.2 µM (active),inactive,,,,,
OC[C@H]1O[C@H](O[C@H]2O[C@H](CO)[C@@H](O)[C@H](O)[C@H]2O)[C@H](O)[C@@H](O)[C@@H]1O,inactive,inactive,inactive,inactive,inactive,inactive,,inactive,inactive,inactive
CCCCCCOC(=O)C(C)CC (configuration not stated),inactive,inactive,inactive,inactive,inactive,inactive,inactive,inactive,inactive,inactive
CC(=O)OCC=C(C)C,inactive,inactive,inactive,inactive,inactive,inactive,inactive,inactive,inactive,inactive
CCCCCCC1CCCC(=O)O1 (configuration not stated),inactive,inactive,inactive,inactive,inactive,,,,,
CCCCCCCCCCCCOC(=O)c1ccc(O)cc1,24.7 µM (active),inactive,inactive,inactive,inactive,inactive,,,inactive,inactive
CC(=O)[C@H]1CC[C@H]2[C@@H]3CCC4=CC(=O)CC[C@]4(C)[C@H]3CC[C@]12C,3.87 µM (active),6.68 µM (active) and 13.6 µM (active) and 7.7 µM (active),9.44 µM (active) and 6.82 µM (active) and 6.86 µM (active),9.44 µM (active) and 12.1 µM (active) and 12.2 µM (active),inactive and 43.6 µM (active),,,,inactive,
CCc1ccc(Br)cc1,inactive,inactive,inactive,inactive,inactive,,,,inactive,
CC1(C)CCC[C@]2(C)[C@H]3CCO[C@]3(C)CC[C@@H]12,inactive,inactive,inactive,inactive,inactive,,,,inactive,
O=C(O)[C@H](O)[C@@H](O)[C@H](O[C@@H]1O[C@H](CO)[C@H](O)[C@H](O)[C@H]1O)[C@H](O)CO,inactive,inactive,inactive,inactive,inactive,,,,inactive,
CCCCCCCC/C=C\CCCCCCCCN,inactive,inactive,inactive,inactive,inactive,,,,inactive,
CC/C=C\CCCCCO,inactive,inactive,inactive,inactive,inactive,,,,inactive,
O=C(O)c1cc(-c2ccc(F)cc2F)ccc1O,inactive,inactive,inactive,inactive,inactive,,,,inactive,
